This is a sample that favours compounds with a hit; in the whole collection about 4.6% have one here.
ssDAF-12 act: activators of S. stercoralis DAF-12 nuclear receptor | HEK293 ssDAF-12/GRIP1 lit1-tk-luc reporter, luminescence; % of 3 µM dafachronic acid response | AID 652126 | 370,000 compounds, 1% hits | activation, % at 6.8 µM;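 active means activation above the mean over all tested compounds plus 3 SD, cut at about 0.9% in these data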
hcDAF12 agonist: activates DAF-12 receptor from parasite H. contortus; HEK293 hcDAF-12 lit1-tk-luc reporter, luminescence; 0% DMSO, 100% Δ7-dafachronic acid; activation, % at 6.8 µM; 370,000 compounds, 1.4% hits; AID 652067;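 active means activation above the mean of all tested compounds plus 3 SD, cut at about 5.5% in these data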
DAX1 inh-1: inhibits human nuclear receptor DAX1. P51843. HEK293 Gal4-DAX1 luciferase reporter, luminescence. inhibition, % at 6.75 µM. 340,000 compounds, 0.99% hits. AID 504766;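 active means inhibition above the mean over all tested compounds plus 3 SD, cut at about 4.2% in these data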;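 further: inhibition shows as a rise in luminescence from relieved DAX1 repression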
DAX1 inh-2: DAX1 (NR0B1) inhibition, primary screen | inhibition, % at 6.8 µM | 370,000 compounds, 1.1% hits | HEK293T StAR-luciferase reporter, SF-1/DAX-1 repression relief;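 active means inhibition above the mean over all tested compounds plus 3 SD, cut at about 3.6% in these data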;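 further: higher inhibition means more luminescence from relief of DAX-1 repression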
Wee1 stabilizer: blocks degradation of human Wee1 kinase. P30291. HeLa Luc-Wee1K328M stability, luciferase luminescence; 100% = proteasome inhibitor MG132 effect. reporter increase, % at 5 µM. 220,000 compounds, 1.2% hits;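 active means activation above the mean of all tested compounds plus 3 SD, set per screening run, cut at about 8.8% in these data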;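 further: cells exposed to compound for 20 h before luminescence read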
Target sequence (P30291 whole entry K328M): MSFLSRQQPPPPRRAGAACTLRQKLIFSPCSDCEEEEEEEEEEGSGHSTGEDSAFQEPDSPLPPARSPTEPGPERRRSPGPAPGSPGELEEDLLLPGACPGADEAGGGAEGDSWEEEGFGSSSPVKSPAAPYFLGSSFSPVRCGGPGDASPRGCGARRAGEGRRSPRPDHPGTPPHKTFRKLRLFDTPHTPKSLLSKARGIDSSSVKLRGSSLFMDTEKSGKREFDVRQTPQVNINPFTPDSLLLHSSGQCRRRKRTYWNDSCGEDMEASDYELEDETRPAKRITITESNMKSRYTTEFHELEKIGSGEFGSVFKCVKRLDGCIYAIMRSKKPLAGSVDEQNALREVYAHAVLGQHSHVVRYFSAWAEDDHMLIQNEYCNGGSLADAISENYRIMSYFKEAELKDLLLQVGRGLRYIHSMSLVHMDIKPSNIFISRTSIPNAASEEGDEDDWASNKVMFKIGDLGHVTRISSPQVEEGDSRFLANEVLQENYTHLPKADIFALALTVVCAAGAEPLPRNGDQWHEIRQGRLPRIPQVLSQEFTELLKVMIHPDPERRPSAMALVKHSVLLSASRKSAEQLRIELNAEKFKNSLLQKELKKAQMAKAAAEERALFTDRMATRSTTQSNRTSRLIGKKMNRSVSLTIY
hgDAF12 agonist: activates the H. glycines DAF-12 receptor ligand-binding domain; activation, % at 6.8 µM; HEK293 GAL4-hgDAF12 UAS-luciferase reporter, agonist luminescence; normalized to butyrate control; 370,000 compounds, 1.8% hits;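 active means activation above a cutoff set at the mean of all screened compounds plus 3 SD, cut at about 10% in these data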
Of the large screens only hits and unclear results are named; the others gave an inactive call.

COc1ccc(C(=O)c2[nH]c(N)c(C(=O)NCCc3c[nH]c4ccccc34)c2-c2ccc(Cl)cc2)cc1	ssDAF-12 act 1.9 (no result: DAX1 inh-1, Wee1 stabilizer)
Clc1ccccc1OCCCn1ccnc1	ssDAF-12 act 1.4 (no result: Wee1 stabilizer)
COC(=O)C1CN(Cc2cn(Cc3ccc(OC)cc3)nn2)CCS(=O)(=O)N1Cc1ccc(Cl)cc1 (centres undefined)	none (no result: DAX1 inh-1, Wee1 stabilizer)
CCOc1ccc(NC(=O)CSc2nc3ccsc3c(=O)n2CCCCCC(=O)O)cc1	none (no result: Wee1 stabilizer)
NS(=O)(=O)c1cccc(NC(=O)COC(=O)c2cc(-c3ccc(Cl)cc3)nc3ccccc23)c1	Wee1 stabilizer 9.0
CCOC(=O)c1cc2c(c(CCO)n1)[C@@H](CCO)N(S(=O)(=O)C(C)(C)C)C2	none (no result: Wee1 stabilizer)
Cc1ccc(C(=O)c2cc3ccccc3o2)cc1	hgDAF12 agonist 12
Oc1cccc(-c2nc3ccc4ccccc4c3c3c2CCC3)c1	Wee1 stabilizer 9.1
Cc1nn(-c2ccccc2)c(/N=C/c2ccc(O)cc2)c1-c1ccccc1	ssDAF-12 act 1.0
Cc1cnc(C(=O)Nc2ccc(F)cc2)cn1	none
CC(=O)Nc1sc2c(c1-c1nc3ccccc3s1)CCOC2	none (no result: DAX1 inh-1, DAX1 inh-2, Wee1 stabilizer)
Cc1ccc(C(=O)NCCc2ccccc2)cc1	none (no result: ssDAF-12 act, hcDAF12 agonist, DAX1 inh-2, Wee1 stabilizer, hgDAF12 agonist)
CC1(c2ccccn2)Nc2ccccc2-c2nc3ccccc3n21 (centres undefined)	DAX1 inh-1 4.4, hgDAF12 agonist 11
Cc1ccc(S(=O)(=O)N2CCN(C(=O)C(O)c3ccccc3)CC2)cc1 (centres undefined)	none (no result: DAX1 inh-1, Wee1 stabilizer)
C/C(=N\NC(=O)c1ccoc1C)c1ccc(Cl)s1	none (no result: Wee1 stabilizer)
CC1(c2nc3ccccc3[nH]2)CCC2=Nc3ccccc3CN21 (centres undefined)	none (no result: DAX1 inh-1, Wee1 stabilizer)
O=C1CCNc2c(Cl)cc(Cl)cc21	DAX1 inh-1 5.0
Cc1nc(CS(=O)(=O)c2ccccn2)sc1C(=O)NNC(=O)c1ccc(Cl)cc1	none
CCOC(=O)C1(CCc2ccccc2)CCN(C(=O)c2cccc(C)n2)CC1	Wee1 stabilizer 10.7
CCOC(=O)c1c(NC(=O)CSc2nc3cc(Cl)ccc3s2)sc(C(C)=O)c1C	hcDAF12 agonist 5.8 (no result: DAX1 inh-1)
O=C(NN=Cc1c[nH]c2ccccc12)NN=Cc1c[nH]c2ccccc12	none (no result: Wee1 stabilizer)
O=S(=O)(N[C@@H]1CCCC[C@H]1N1CCOCC1)c1ccc(Cl)cc1	none (no result: DAX1 inh-1, DAX1 inh-2, Wee1 stabilizer)
CSCCC(NC(N)=O)C(=O)Nc1ccc2ccccc2c1 (centres undefined)	none
O=C(Nc1ccc(Br)cc1)O[C@@H]1CC[C@@]23CCCN2C(=O)CCC[C@H]3C1	none (no result: DAX1 inh-1, DAX1 inh-2, Wee1 stabilizer)
COc1ccc2nc(SCC(=O)C(C)(C)C)[nH]c2c1	DAX1 inh-1 4.5
Cc1ccc(C(=O)NCCC(=O)N2CCCC2)cc1	DAX1 inh-1 6.1, hgDAF12 agonist 13.1 (no result: Wee1 stabilizer)
O=C(CNS(=O)(=O)c1cccc(Cl)c1)Nc1ccc(-c2nc3ccccc3s2)cc1	hgDAF12 agonist 11
CC1(NC(=O)Nc2cccc(Br)c2)CCS(=O)(=O)C1 (centres undefined)	DAX1 inh-1 5.2 (no result: Wee1 stabilizer)
Cc1ccc(NCc2ccc(O)c3ncccc23)cc1C	ssDAF-12 act 1.9
COc1ccc(-c2cn3nc(C)c(C)nc3n2)cc1OC	none (no result: Wee1 stabilizer)
CC1(C(=O)NCC2CC2)CCN1C(=O)C1(c2ccccc2)CC1 (centres undefined)	none (no result: DAX1 inh-1, Wee1 stabilizer)
CCCCCc1ccnc(CC(=O)c2ccc(OC)cc2)c1	none (no result: Wee1 stabilizer)
COC(=O)c1sccc1NC(=O)c1cc(-c2cccc(C)c2)nc2ccccc12	none
COC(=O)C1C/C(=N\NS(=O)(=O)c2ccc(C)cc2)c2ccccc2C1 (centres undefined)	none (no result: Wee1 stabilizer)
c1cncc(CSc2ccc(-c3ccc4c(c3)OCO4)nn2)c1	hcDAF12 agonist 5.6
Nc1nc2ccccc2n1S(=O)(=O)c1ccc(Cl)cc1	DAX1 inh-2 4.2 (no result: DAX1 inh-1, Wee1 stabilizer)
O=C(c1ccc(-c2cc(Cl)ccc2Cl)o1)N1CCOCC1	none
CCN(CC)CCNC(=O)CNC(=O)c1nn(-c2ccc(OC)c(OC)c2)c(=O)c2ccccc12	DAX1 inh-1 4.9 (no result: Wee1 stabilizer)
COc1cc(/C=N/NC(=O)C(Cc2c[nH]c3ccccc23)NC(=O)OCC(C)C)cc([N+](=O)[O-])c1OCc1ccccc1 (centres undefined)	DAX1 inh-1 5.2
CC(=O)c1cccc(NC(=O)C(C)OC(=O)CNC(=O)c2ccc(C)s2)c1 (centres undefined)	Wee1 stabilizer 9.2
O=C(NCCN1CCNC1=O)c1ccc2sc([C@@H]3O[C@H](CO)[C@H](O)[C@H](O)[C@H]3O)nc2c1	none (no result: DAX1 inh-1, Wee1 stabilizer)
O=[N+]([O-])c1ccc(CSc2ccc(S(=O)(=O)N3CCCCCC3)cn2)cc1	none (no result: Wee1 stabilizer)
O=C(Cc1ccccc1)Nc1ccc2c(c1)CCC2	none
COCCNc1nc2c(-c3cccc(C(F)(F)F)c3)nnn2c2ccccc12	ssDAF-12 act 1.3, hcDAF12 agonist 6.5 (no result: Wee1 stabilizer)
CCOC(=O)c1c(C)oc2c1c(C=NCCO)c(O)c1ccccc12	none
Cc1c(C(=O)NCc2ccc(C(F)(F)F)cc2)sc(=O)n1Cc1ccc(S(=O)(=O)N(C)C)cc1	none (no result: DAX1 inh-1, Wee1 stabilizer)
Cc1cc(SCC(=O)c2cc3ccccc3o2)nc2ccccc12	ssDAF-12 act 1.1
Cc1cc(N2CCCCC2)n2ncc(-c3ccccc3)c2n1	none
O=S(=O)(c1cc(-c2nc3ccccc3s2)ccc1Cl)N1CCOCC1	none (no result: ssDAF-12 act, hcDAF12 agonist, DAX1 inh-1, DAX1 inh-2, hgDAF12 agonist)
CCN1C(=O)[C@H]2[C@H]3CN=C(SCC(=O)c4ccccc4)N3[C@@](C)(C(=O)OC)[C@H]2C1=O	none (no result: Wee1 stabilizer)
CCc1ccc(Nc2nnc(SCC(=O)NCCN3C(=O)CSC3=O)s2)cc1	hgDAF12 agonist 12
CCOC(=O)C1=CCN(S(=O)(=O)c2ccccc2Br)C1c1ccccc1 (centres undefined)	none (no result: DAX1 inh-1, Wee1 stabilizer)
COc1ccc(C(=O)c2[nH]c(N)c(C(=O)NCCc3c[nH]c4ccccc34)c2-c2ccc(Cl)c(F)c2)cc1	none (no result: DAX1 inh-1, Wee1 stabilizer)
CC/C(C)=N/Nc1nc(-c2cc3cccc(OC)c3oc2=O)cs1	hgDAF12 agonist 12 (no result: DAX1 inh-1)
CC(=O)NCCNc1nc2c(-c3cccc(C(F)(F)F)c3)nnn2c2ccccc12	none (no result: Wee1 stabilizer)
CSc1nnc(-c2cccc(NC(=O)c3ccccc3)c2)n1C	Wee1 stabilizer 9.4 (no result: DAX1 inh-1)
COc1ccc(-c2noc(CCC(=O)N3CCN(c4cccc(Cl)c4)CC3)n2)cc1	none (no result: Wee1 stabilizer)
O=S1(=O)c2c(F)cccc2O[C@@H](COCc2ccccc2)CN1CCc1ccc(F)cc1	none (no result: Wee1 stabilizer)
CCCn1c2ccccc2c2cc(C(=O)O)ccc21	none
COc1ccc(/C(N)=N/OC(=O)c2ccco2)cc1	DAX1 inh-2 3.9, hgDAF12 agonist 11.1
CCC(CO)Nc1ncnc2c1cnn2-c1ccc(Cl)cc1 (centres undefined)	DAX1 inh-2 4.0
COc1ccc(-c2csc(NC(=O)COC(=O)c3ccco3)n2)cc1	hgDAF12 agonist 11
C[C@H]1CN([C@@H](C)CO)C(=O)CCCn2nncc2CO[C@@H]1CN(C)S(=O)(=O)c1cccc(F)c1	none (no result: Wee1 stabilizer)
Cc1ccc(SCCC(=O)N2CCC(C)CC2)cc1	DAX1 inh-1 5.7
O=C(N/N=C/c1ccncc1)c1ccc2c(c1)OCO2	hgDAF12 agonist 11
O=C(Cc1ccccc1[N+](=O)[O-])N1CCc2ccccc2C1	ssDAF-12 act 1.1, hgDAF12 agonist 11
Cc1nnc(NC(=O)c2ccc3c(c2)OCO3)s1	Wee1 stabilizer 11, hgDAF12 agonist 12
Cc1ccccc1CS(=O)(=O)Cc1ccc(C(=O)Nc2ccc(F)cc2F)o1	none (no result: DAX1 inh-1, Wee1 stabilizer)
Cc1nc2c3cc(F)ccc3n(CCN3CCCCC3)c2s1	Wee1 stabilizer 9.7
Cc1csc(NC(=O)CSc2nnc(-c3ccccc3)o2)n1	hcDAF12 agonist 5.7, DAX1 inh-2 4.3
O=[N+]([O-])c1ccc(N2CCOCC2)cc1O	none
